“And” between values parts separate entries of the source, which are not always exact repeats. Equal entries are not always repeated. Results filed as inconclusive are left out. The source made the active and inactive calls. Unless noted, calls come from the whole dose curve; as a rule, active = well fitted curve in the direction sought with a large enough effect; inconclusive = small, poorly fitted or top-dose-only effect, or another doubt; inactive = no such curve, though single readings can be large; an effect the other way counts as inactive or inconclusive. Some results are limits rather than exact numbers.

Here are results for 9 compounds from PubChem BioAssay (NCATS).

Assay [1] is described as follows: Cell Viability - BJ (AID 421; calls by dose curve;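 note: potency is the fitted concentration of half-maximal effect; cells exposed to compound for 40 hours at 37 °C before readout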). As to conditions: BJ fibroblast viability, qHTS. In short, it runs like this:
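Cytotoxicity in human BJ foreskin fibroblasts is scored as loss of cellular ATP after a 40-hour exposure, measured by luciferase luminescence. Controls are DMSO and 100 uM tamoxifen.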
For orientation: In qHTS, concentration-response curves come from the screen itself.

Assay [2] is described as follows: Cellular Toxicity (caspase-3) N2a (AID 665).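 Note: compound exposure lasted 16 h at 37 °C before readout.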 As to conditions: N2a cells, luminescence, normalized: DMSO 0%, 10 µM staurosporine 100%; at 92.2 µM (top of the series). In short, it runs like this:
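Mouse N2a neuroblastoma cells, 1500 per well, treated 16 h at 37 °C in complete medium; caspase-3/7 activity by Caspase-Glo luminescence after 1 h. Normalized to DMSO and 10 uM staurosporine; AC50 from Hill fits.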

A short description of assay [3]: MultiTox-Fluor Cytotoxicity Assay - LYMP1-001 - Dead Cells (AID 946).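 Note: 0% = DMSO and 100% = tetraoctylammonium bromide.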 The following applies: LYMP1-001 lymphoblastoid cells, dead-cell protease fluorescence; series mostly up to 92.2 µM. In short, it runs like this: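 Seed 2500 LYMP1-001 cells/well, incubate 5 hr at 37 C; add compound, 16 hr at 37 C; add MultiTox-Fluor reagent, 60 min RT; read dead-cell fluorescence Ex/Em=485/520. Normalize to DMSO and 15 uM tetraoctylammonium bromide.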

A short description of assay [4]: Cell Viability - LYMP2-019 (AID 973).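 Note: cells exposed to compound for 24 h at 37 °C; 0% = DMSO alone and full effect = 92 µM tetraoctylammonium bromide; nearly all actives have a fitted effect of over 55% in size.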 The following applies: LYMP2-019 lymphoblastoid cell line viability; series mostly up to 92.2 µM. In short, it runs like this:
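Human lymphoblastoid LYMP2-019 cells (2500/well) preincubated 5 h at 37 C, then treated 24 h at 37 C in complete medium. Viability by CellTiter-Glo ATP luminescence after 30 min at room temperature; AC50 from Hill fits.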

Assay [5] is described as follows: Cell Viability - LYMP2-021 (AID 974).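 Note: compound exposure lasts 24 hours at 37 °C; % is set by controls: 0 for no effect and ±100 for the full control effect; nearly all actives have a fitted effect of over 55% in size.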 The following applies: LYMP2-021 lymphoblastoid cells viability; series mostly up to 92.2 µM. In short, it runs like this: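 Human lymphoblastoid LYMP2-021 cells, 2500/well in complete medium, treated 24 hours at 37 C. Intracellular ATP by CellTiter-Glo luminescence (30 min, RT); AC50 from Hill fits of concentration-response.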

Assay [6] has as its target Peroxisome proliferator-activated receptor gamma (Homo sapiens) (UniProt P37231). Nature of the assay: qHTS assay for small molecule antagonists of peroxisome proliferator-activated receptor gamma signaling (AID 588537; active = well fitted inhibition curve with a large enough effect in the signal ratio, with a control signal flat, not every such curve was filed as active; the % refers to the signal ratio;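 note: reporter cells co-stimulated with 50 nM rosiglitazone agonist during compound treatment; % of control where 0% means no effect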). As to conditions: HEK293 PPARg-UAS-bla, beta-lactamase ratio, antagonist mode; series mostly up to 76.8 µM. In short, it runs like this: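 We seeded GeneBLAzer HEK293 reporter cells at 3000 per well, allowed 6-6.5 h attachment at 37 C, then co-treated with test compound titrations and 50 nM rosiglitazone overnight (16 h). Inhibition was quantified from 460/530 nm emission ratios.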

Assay [7] is described as follows: qHTS assay for small molecule agonists of the antioxidant response element (ARE) signaling pathway (AID 651741; active = well fitted activation curve with a large enough effect in the signal ratio; the % refers to the signal ratio; note: potency is the fitted concentration of half-maximal effect; for activation: % of control where 0% means no effect). The following applies: HepG2 ARE-bla reporter, beta-lactamase FRET ratio, 16 h; series mostly up to 96 µM. The method, boiled down: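 Compounds in DMSO are pinned onto HepG2 ARE-bla cells (2,000/well) that were preincubated 5 h; plates stay 16 h at 37 C, then beta-lactamase activity is detected with LiveBLAzer B/G substrate by fluorescence.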

A short description of assay [8]: Cell Viability - NIH 3T3 (AID 541).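 Note: plate controls were DMSO alone for no effect and tamoxifen positive control for full effect; nearly all actives have a fitted effect of over 25% in size.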 As to conditions: NIH 3T3 cell viability, qHTS; activity change, negative = cytotoxicity: at 92.2 µM (top of the series). The method, boiled down:
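Mouse NIH 3T3 fibroblasts, 1000 cells/well, rested 5 hr at 37 °C, then exposed to compound for 40 hr at 37 °C in complete medium. Viability read as intracellular ATP by CellTiter-Glo luminescence; AC50 from Hill-equation fits of concentration-response data.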

A short description of assay [9]: Cellular Toxicity (caspase-3) Jurkat (AID 655).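 Note: cells exposed to compound for 16 h at 37 °C before reading.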 The following applies: Jurkat caspase-3 activation, luminescence, DMSO = 0%, tamoxifen = 100%; at 92.2 µM (top of the series). In short, it runs like this: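 qHTS in human Jurkat T-cell leukemia line: 16 hr compound treatment at 37 °C, caspase-3/7 activity measured by Caspase-Glo luminescence. AC50 derived from Hill equation.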

Assay [10] can be described thus: Cellular Toxicity (caspase-3) SK-N-SH (AID 661). The following applies: SK-N-SH caspase-3 activation, qHTS, DMSO as zero, staurosporine as full; series mostly up to 91.7 µM. The method, boiled down:
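Human SK-N-SH neuroblastoma cells, 1500/well, were exposed to compounds for 16 hours at 37 °C. Caspase-Glo 3/7 luminescence was normalized to DMSO (basal) and 10 uM staurosporine (100%), and AC50 came from a Hill fit.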

Assay [11] is described as follows: Cellular Toxicity (caspase-3) H-4-II-E (AID 663).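 Note: cells exposed to compound for 16 hr before readout.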 As to conditions: H-4-II-E rat hepatoma, scaled: DMSO 0%, 100 µM tamoxifen 100%; series mostly up to 92.2 µM. In short, it runs like this:
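Luminescence from caspase-cleaved aminoluciferin substrate, read 20 min after reagent addition, reports caspase 3/7 activation in rat H-4-II-E cells after 16 hr compound exposure. Normalized to DMSO (basal) and 100 uM tamoxifen (100%); AC50 from Hill fits.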

Assay [12] is described as follows: Cellular Toxicity (caspase-3) Hek293 (AID 664).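 Note: cells exposed to compound for 16 h at 37 °C before readout.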 As to conditions: HEK293 caspase-3 activation, DMSO = 0%, 100 µM tamoxifen = 100%; series mostly up to 92.2 µM. In short, it runs like this:
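HEK293 cells in complete medium treated 16 h at 37 °C, then Caspase-Glo 3/7 luminescence read after 20 min at room temperature. Normalized to DMSO and 100 uM tamoxifen; AC50 from Hill fit of concentration-response.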

Assay [13] addresses Bile acid receptor (Homo sapiens) (UniProt Q96RI1). Put plainly: qHTS assay for small molecule antagonists of farnesoid X receptor signaling (AID 588526; calls by dose curve; note: % is set by controls: 0 for no effect and ±100 for the full control effect). The following applies: HEK293T FXR-UAS-bla, beta-lactamase ratio, antagonist mode; series mostly up to 76.7 µM. The method, boiled down:
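Concentration-response titrations were fitted to the Hill equation for half-maximal inhibition and maximal response, with data normalised to 50 uM chenodeoxycholic acid and DMSO control wells. Cells: FXR-UAS-bla HEK293T, dialyzed FBS.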

The target of assay [14] is Vitamin D3 receptor (Homo sapiens) (UniProt P11473). Nature of the assay: qHTS assay for small molecule antagonists of vitamin D receptor signaling (AID 588541; calls by dose curve;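 note: receptor activated by calcitriol during compound treatment; % is set by controls: 0 for no effect and ±100 for the full control effect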). As to conditions: HEK293T VDR-UAS-bla, beta-lactamase ratio, antagonist mode; series mostly up to 76.7 µM. The method, boiled down:
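VDR-UAS-bla HEK293T cells (2000/well, 2% charcoal-stripped FBS) were treated with titrated compounds plus 1-alpha,25-dihydroxyvitamin D3 (50 nM or 3 nM final) for 16 h at 37 C. CCF4 beta-lactamase fluorescence was read; Hill fits gave IC50.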

Assay [15] shares this target. Put plainly: qHTS assay for small molecule agonists of vitamin D receptor signaling (AID 588543; calls by dose curve;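 note: 0% = DMSO basal and 100% = reference agonist control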). As to conditions: HEK293T VDR-UAS-bla, beta-lactamase ratio, 16 h; series mostly up to 76.8 µM. In short, it runs like this:
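Measured: β-lactamase reporter activity (CCF4, 405 nm excitation, 460/530 nm emission) in HEK293T VDR-UAS-bla cells after 16 h compound exposure at 37 °C. Normalization against 50 nM 1α,25-dihydroxyvitamin D3 and DMSO; Hill-fit EC50.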

Assay [16] can be described thus: Cellular Toxicity (caspase-3) Renal Proximal Tubule (AID 667).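 Note: cells exposed to compound for 16 hours at 37 °C before detection.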 As to conditions: renal proximal tubule cells; at 91.7 µM (top of the series), primary cells freshly taken from rat, solvent-only wells 0%, staurosporine 100% unless noted. The method, boiled down:
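Caspase-Glo 3/7 read-out, rat primary kidney proximal tubule cells. Compound exposure 16 h, 37 °C; detection after 1 h at RT. Activity scaled to DMSO and 10 uM staurosporine.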

The nature of assay [17]: Cell Viability - SK-N-SH (AID 435; calls by dose curve;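 note: potency is the fitted concentration of half-maximal effect; compound exposure lasted 40 h at 37 °C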). The following applies: SK-N-SH neuroblastoma cell viability qHTS. The method, boiled down:
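Human neuroblastoma line, 40 h exposure at 37 °C, ATP quantified via luciferase luminescence; DMSO and 100 uM tamoxifen define 0 and 100% inhibition for AC50 fitting.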

A short description of assay [18]: qHTS assay for small molecule antagonists of peroxisome proliferator-activated receptor delta signaling (AID 588535; active = well fitted inhibition curve with a large enough effect in the signal ratio, with a control signal flat, not every such curve was filed as active; the % refers to the signal ratio;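 for max response: cells co-treated with a PPAR-delta agonist as stimulator during compound exposure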). The following applies: HEK293T PPARd-UAS-bla, beta-lactamase FRET ratio, 18 h; 460 nm channel. The method, boiled down:
(§1)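 Reporter: UAS-bla under PPAR-delta response element, HEK293T host. Medium: 2% charcoal/dextran FBS. Dosing: titration, 18 hrs, 37 C. Detection: CCF4, 2 hrs RT, 405 ex/460 and 530 em.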

Assay [19] concerns the target Peroxisome proliferator-activated receptor delta (Homo sapiens) (UniProt Q03181). The description is as above. The following applies: HEK293T PPARd-UAS-bla, beta-lactamase FRET ratio, 18 h; series mostly up to 76.7 µM. The method, boiled down:
as §1

Assay [20] can be described thus: Cellular Toxicity (caspase-3) BJ (AID 658). The following applies: BJ fibroblasts, luminescence, normalized: DMSO 0%, staurosporine 100%; series mostly up to 91.7 µM. In short, it runs like this:
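Luminescent aminoluciferin-substrate cleavage reports caspase 3/7 activity in normal human BJ fibroblasts after 16 hr compound exposure at 37 °C. Normalized to DMSO (basal) and 10 uM staurosporine (100%); AC50 from Hill fit of concentration-response.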

Sequence of Vitamin D3 receptor (Homo sapiens) (P11473 whole entry, looked up): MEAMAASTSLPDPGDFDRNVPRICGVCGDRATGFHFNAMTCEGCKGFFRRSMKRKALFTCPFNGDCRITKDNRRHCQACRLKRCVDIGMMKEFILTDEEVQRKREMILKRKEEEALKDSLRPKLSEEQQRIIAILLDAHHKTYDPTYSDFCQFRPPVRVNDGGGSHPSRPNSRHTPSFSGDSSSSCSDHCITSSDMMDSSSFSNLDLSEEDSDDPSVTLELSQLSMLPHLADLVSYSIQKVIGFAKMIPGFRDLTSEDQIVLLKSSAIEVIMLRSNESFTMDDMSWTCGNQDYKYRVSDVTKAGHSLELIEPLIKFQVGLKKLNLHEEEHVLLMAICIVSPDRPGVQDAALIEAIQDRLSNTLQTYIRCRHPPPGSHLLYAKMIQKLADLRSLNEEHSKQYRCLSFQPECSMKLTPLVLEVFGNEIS
Sequence of Peroxisome proliferator-activated receptor gamma (Homo sapiens) (P37231 whole entry, looked up): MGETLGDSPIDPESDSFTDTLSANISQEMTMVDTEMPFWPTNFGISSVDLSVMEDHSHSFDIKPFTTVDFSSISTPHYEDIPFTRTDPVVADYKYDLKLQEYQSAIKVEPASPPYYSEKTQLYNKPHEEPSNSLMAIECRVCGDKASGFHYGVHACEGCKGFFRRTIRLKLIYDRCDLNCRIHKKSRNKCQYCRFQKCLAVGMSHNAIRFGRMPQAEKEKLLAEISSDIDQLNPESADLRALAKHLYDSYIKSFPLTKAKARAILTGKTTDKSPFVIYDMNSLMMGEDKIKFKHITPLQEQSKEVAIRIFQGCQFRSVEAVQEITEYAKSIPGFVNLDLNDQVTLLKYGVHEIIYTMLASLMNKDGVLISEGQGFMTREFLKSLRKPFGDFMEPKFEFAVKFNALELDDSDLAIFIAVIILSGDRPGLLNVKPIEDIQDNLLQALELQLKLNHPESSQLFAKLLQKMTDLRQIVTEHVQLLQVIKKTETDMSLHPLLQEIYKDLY
Sequence of Bile acid receptor (Homo sapiens) (Q96RI1 whole entry, looked up): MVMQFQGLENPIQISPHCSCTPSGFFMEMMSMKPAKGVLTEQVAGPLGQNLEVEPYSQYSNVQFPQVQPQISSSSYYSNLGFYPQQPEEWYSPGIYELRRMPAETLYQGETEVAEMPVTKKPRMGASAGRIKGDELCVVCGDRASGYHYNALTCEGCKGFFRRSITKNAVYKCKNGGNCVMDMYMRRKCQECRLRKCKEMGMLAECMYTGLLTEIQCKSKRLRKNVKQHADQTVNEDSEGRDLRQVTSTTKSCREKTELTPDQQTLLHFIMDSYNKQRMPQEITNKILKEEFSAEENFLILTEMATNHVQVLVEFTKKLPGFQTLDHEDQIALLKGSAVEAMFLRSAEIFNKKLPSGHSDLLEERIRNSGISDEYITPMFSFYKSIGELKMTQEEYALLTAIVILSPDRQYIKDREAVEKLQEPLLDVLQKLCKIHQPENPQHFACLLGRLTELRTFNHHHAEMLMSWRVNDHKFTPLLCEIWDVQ
Sequence of Peroxisome proliferator-activated receptor delta (Homo sapiens) (Q03181 whole entry, looked up): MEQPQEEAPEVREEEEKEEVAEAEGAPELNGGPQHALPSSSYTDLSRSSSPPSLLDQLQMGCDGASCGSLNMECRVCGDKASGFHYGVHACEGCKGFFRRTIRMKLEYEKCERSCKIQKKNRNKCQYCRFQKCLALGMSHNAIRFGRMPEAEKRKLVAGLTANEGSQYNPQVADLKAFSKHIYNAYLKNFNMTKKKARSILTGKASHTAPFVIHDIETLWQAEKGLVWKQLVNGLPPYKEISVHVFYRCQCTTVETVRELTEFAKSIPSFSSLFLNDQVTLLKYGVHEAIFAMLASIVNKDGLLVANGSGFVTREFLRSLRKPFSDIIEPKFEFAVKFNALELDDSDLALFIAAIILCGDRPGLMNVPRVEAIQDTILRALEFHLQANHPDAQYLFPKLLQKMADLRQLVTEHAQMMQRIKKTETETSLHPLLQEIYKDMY

With `Nc1c(Cl)c(Cl)nc(C(=O)O)c1Cl`, the Potency in [1] is > 92 µM (inactive). Further, the caspase-3 activation in assay [2] is -2.12% (inactive). Further, the Potency result in [3], in assay [4], in assay [5], in assay [6] and in assay [7] was “inactive” throughout.
Take `O=NN(CCO)CCO`: the Potency in assay [1] is > 92 µM (inactive). Moreover, the activity change, negative = cytotoxicity in assay [8] was -23.2% (inactive). For the same compound, in assay [9], the caspase-3 activation is -1.33% (inactive). The result in [10], in assay [11], in assay [12], in [13], in [14] and in [15] was inactive. Besides, the Potency result in assay [5] and in assay [7] was “inactive” throughout.
As to `C[C@]12CC[C@H]3[C@@H](CCC4=CC(=O)CC[C@@]43C)[C@@H]1CC[C@@H]2O`, the Potency in [1] is > 92 µM (inactive). Besides, the activity change, negative = cytotoxicity in assay [8] was -90.5% (active). Besides, the caspase-3 activation in assay [9] is 4.38% (inactive); in [2], 3.16% (inactive); in [16] it was -4.12% [at 91.7 µM] (inactive). Besides, the result in assay [11] and in assay [15] was inactive. Also, the Potency result in assay [3], in assay [4], in [5] and in assay [6] was “inactive” in each case.
Regarding `Clc1ccc2ccccc2c1`, the Potency in [17] is > 92 µM (inactive). Besides, the activity change, negative = cytotoxicity in [8] is 7.96% (inactive). Also, the caspase-3 activation in assay [9] is 0.888% (inactive); in assay [2] it was 4.04% (inactive); in assay [16] it was 7.88% (inactive). Also, the outcome in assay [10], in assay [13], in [14] and in [15] was inactive. Also, the Potency result in assay [4], in assay [5], in assay [19], in assay [6] and in assay [7] was “inactive” throughout. The max response in [18] was -27.9%.
With `Nc1ccc(Br)cc1`, the Potency in [1] was > 92 µM (inactive). For the same compound, the activity change, negative = cytotoxicity in assay [8] is -14.1% (inactive). Moreover, the caspase-3 activation in assay [9] was 5.03% (inactive); in [2], 0.277% (inactive). Also, the compound was classed as inactive in assay [20], in assay [10], in assay [12] and in [13]. Besides, the Potency result in assay [3], in [4] and in assay [5] was “inactive” throughout.
Consider `CC(=O)[O-].CC(=O)[O-].O.O.O.[Pb+2]`, for which the Potency in assay [1] is > 92 µM (inactive); in assay [7], 33.5 µM (active) and 37.6 µM (active). Besides, the outcome in assay [20] and in assay [11] was inactive. Also, the caspase-3 activation in assay [16] is -9.48% (inactive) and -1.66% (inactive). Moreover, the Potency entry in [3] and in assay [5] was “inactive” in each case.
As for `C=CCOC(=O)c1ccccc1N`, the Potency in assay [17] is > 92 µM (inactive). Moreover, the caspase-3 activation is 0.746% (inactive) in assay [9], -3.47% (inactive) in assay [2] and 0.151% [at 91.7 µM] (inactive) in [16]. In addition, the compound was called inactive in [20], in assay [10], in [11], in assay [14] and in assay [15]. Also, the Potency entry in [4] and in assay [19] was “inactive” throughout. Besides, the max response in [18] came to 8.66%.
In the case of `COc1ccc(C=O)cc1OC`, the Potency in [1] and in assay [17] was > 92 µM (inactive) throughout. Also, in [20], the outcome was inactive. The caspase-3 activation is -1.73% (inactive) in [2] and -4.32% (inactive) in assay [16]. Besides, the Potency entry in [4], in [6] and in assay [7] was “inactive” throughout.
As to `CCCC(=O)Cl`, the Potency in assay [17] was > 92 µM (inactive). Further, in assay [9], the caspase-3 activation is -0.695% (inactive). Further, the call in assay [20], in assay [10], in assay [11], in assay [12], in assay [13] and in assay [14] was inactive. Moreover, in [15], the result was inactive. Also, the Potency result in [5] and in assay [6] was “inactive” throughout.
